Bioassay records from PubChem.
Only some compounds are listed: those with a hit (about 1.3% of all), similar ones and a draw of the others.
SRC2 inh – human SRC2 (NCOA2) inhibition; HEK293 GAL4-SRC2 luciferase reporter, luminescence; inhibition, % at 9 µM; 370,000 compounds, 0.17% hits; AID 651957;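 active means inhibition above the mean inhibition of all tested compounds plus 3 SD, set per campaign, cut at about 52% in these data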;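 further: 0% = DMSO treated cells and 100% = cells given Gossypol at 36 µM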
LRH-1 inv ag – inverse agonists of human LRH-1 (NR5A2); O00482; HEK293T StAR-luciferase reporter, LRH-1 transfected, 24 h; inhibition, % at 3.6 µM; 360,000 compounds, 0.13% hits;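 active means inhibition above the mean inhibition of all tested compounds plus 3 SD, cut at about 73% in these data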;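 further: 0% = DMSO wells and 100% = reporter-only cells lacking LRH-1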
Gli-Sufu antag – antagonists of Gli-Sufu signaling. Sufu-KO-LIGHT fibroblasts, Gli luciferase reporter luminescence. inhibition, % at 5 µM. 340,000 compounds, 0.74% hits. AID 588413;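 active means inhibition above about 55%, limit read from the data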;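 further: 0% = DMSO-treated cells and 100% = wells with medium but no cells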
COUP-TFII inh – NR2F2 (human) inhibition, primary screen; P24468; inhibition, % at 8.6 µM; AID 686940; 370,000 compounds, 0.7% hits; HEK293T NGFI-A luciferase reporter, luminescence;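 active means inhibition above a per-plate cutoff, mean inhibition of test wells between control levels plus 3 SD, cut at about 38% in these data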;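 further: cells cotransfected with COUP-TFII expression vector driving the NGFI-A reporter; 0% = median of COUP-TF2 test wells and 100% = reporter-only cells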
NCOA3 inh – human NCOA3 inhibition | AID 588352 | HEK293 GAL4-SRC3 luciferase reporter, luminescence | inhibition, % at 3.6 µM | 360,000 compounds, 0.17% hits | Q9Y6Q9;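 active means inhibition above a per-campaign cutoff, the mean of all compounds plus 3 SD, cut at about 60% in these data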;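 further: 0% = DMSO-treated cells and 100% = gossypol-treated cells at 36 µM; higher means less SRC3-driven luciferase light from the GAL4 reporter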
NCOA1 inh – human NCOA1 inhibition. Q15788. inhibition, % at 3.6 µM. HEK293 GAL4-SRC1 luciferase reporter, luminescence. 360,000 compounds, 0.12% hits;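 active means inhibition above the campaign mean plus 3 SD, with each screening campaign given its own cutoff, cut at about 60% in these data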;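 further: 0% = DMSO treated cells and 100% = gossypol at 36 µM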
Gli-Sufu confirm – confirmation of Gli-SUFU pathway antagonists; shares compounds with Gli-Sufu antag; Sufu-KO-LIGHT cells, Gli luciferase reporter, luminescence; inhibition, % at 5 µM; 2,500 compounds, 40% hits;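 active means mean inhibition at 5 µM reaching about 45%, limit read from the data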;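 further: plate controls were DMSO-treated cells for no effect and wells lacking cells for full effect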
Gli cytotox – cytotoxicity counter-screen for Gli-SUFU antagonists | shares compounds with Gli-Sufu antag | Sufu-KO-LIGHT cells cytotoxicity, ATP luminescence | cytotoxicity, % at 5 µM | 2,500 compounds, 32% hits | AID 651994;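 active means mean cytotoxicity at 5 µM above about 25%, limit read from the data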;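 further: cells exposed to compound overnight for roughly 16 to 18 hours; plate controls were DMSO wells with cells for no effect and medium without cells for full effect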
Wnt3a counter – inhibits Wnt3a reporter, counter-screen for Gli-SUFU antagonists | shares compounds with Gli-Sufu antag | Wnt-LIGHT cells, Wnt3a-driven luciferase reporter, luminescence | inhibition, % at 6.25 µM | 2,500 compounds, 20% hits | AID 651995;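 active means mean inhibition above about 25%, limit read from the data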
An asterisk follows results filed as active; / = not tested or not shown.

SMILES | SRC2 inh | LRH-1 inv ag | Gli-Sufu antag | COUP-TFII inh | NCOA3 inh | NCOA1 inh | Gli-Sufu confirm | Gli cytotox | Wnt3a counter
CC(=O)OC(C)(C)/C=C/C(=O)[C@](C)(O)C1[C@H](O)C[C@@]2(C)C3CC=C4C(C[C@H](O)C(=O)C4(C)C)[C@]3(C)C(=O)C[C@]12C (some centres not stated) | / | 34 | 85* | / | 28 | -4 | / | / | /
C1=C(c2c[nH]c3ccccc23)CCN(Cc2ccccc2)C1 | -9 | -4 | 55* | 37 | 18 | -2 | 20 | 20 | -50
O=C(NCCN1CCC2(CC1)C(=O)NCN2c1ccccc1)c1ccc(F)cc1F | -8 | / | / | -19 | / | / | / | / | /
C#CCNc1ccncc1S(=O)(=O)NC(=O)NC(C)C | -5 | -6 | 57* | 2 | -7 | 4 | 11 | -6 | 5
CCOC(=O)[C@]12Cc3c(cc(OC)c(OC)c3OC)[C@H]1N(C1CCCCC1)C(=O)c1ccccc12 | -5 | 48 | / | 60* | / | / | / | / | /
O=C(NCCN1CCC2(CC1)C(=O)NCN2c1ccccc1)c1ccc(F)cc1 | -21 | / | / | -13 | / | / | / | / | /
CC(C)(C)c1cc([N+](=O)[O-])cc(C(C)(C)C)c1O | -11 | / | 51 | 21 | / | / | 77* | 42* | 72*
C=C1[C@@H](C)[C@H]2[C@H](Cc3ccccc3)NC(=O)[C@]23OC(=O)/C=C/[C@H](O)CCC[C@@H](C)C/C=C/[C@H]3[C@@H]1O | -19 | 47 | 57* | -5 | 12 | 21 | 36 | 46* | 58*
C/C(=N\Nc1cccc2ccccc12)c1c(O)n(Cc2ccccc2)c(=O)[nH]c1=O | 17 | -7 | 57* | -4 | -1 | -20 | 18 | 12 | -7
Brc1ccc2c(c1)-n1nncc1CNC2 | -23 | / | / | -23 | / | / | / | / | /
COc1ccc(S(=O)(=O)N2Cc3ccccc3-n3nncc3C2)cc1 | 9 | 14 | / | 10 | -15 | 14 | / | / | /
CCN1C(=O)NC(=O)/C(=C/c2cc(C)n(-c3sc(C)c(C)c3C#N)c2C)C1=O | 3 | -20 | 0 | -15 | -4 | -39 | / | / | /
CCCCN1CCN(C(=O)COc2cc(=O)n(C)c3ccccc23)CC1 | -2 | / | / | -8 | / | / | / | / | /
c1cncc(-c2ccc3n2Cc2cnnn2-c2ccccc2-3)c1 | 37 | / | / | 6 | / | / | / | / | /
CCOP(=O)(OCC)C(O)c1cccc([N+](=O)[O-])c1 (configuration not stated) | -8 | -8 | 58* | 7 | -4 | -14 | 12 | 25* | -34
COC(=O)C1=C(c2ccc(OCc3ccccc3)c(F)c2)C[C@@H]2CC[C@H]1N2C | -8 | 10 | / | 24 | 13 | -3 | / | / | /
CCOc1cccc(N2C(=O)/C(=C/c3ccco3)C(=O)NC2=S)c1 | -26 | 7 | 55* | -15 | -4 | 21 | 12 | 0 | 5
COC(=O)C1C(OC(=O)c2ccccc2)CC2CCC1[N+]2(C)C (configuration not stated) | 0 | / | / | 11 | / | / | / | / | /
Brc1ccc(-[n+]2c(-c3ccccc3)cc(-c3ccccc3)cc2-c2ccccc2)cc1 | 12 | 27 | 56* | 37 | 12 | 18 | 79* | 8 | 6
COC1/C=C/C=C(\C)Cc2cc(O)c(Cl)c(c2)N(C)C(=O)CC(OC(=O)C(C)C)C2(C)OC2C(C)C2CC1(O)NC(=O)O2 (configuration not stated) | 2 | 43 | 54 | -47 | 32 | -12 | 61* | 58* | -5
Cc1ccccc1C(=O)N1Cc2cnnn2-c2ccccc2C1C#N (configuration not stated) | 23 | 9 | 2 | 15 | 2 | 9 | / | / | /
O=S(=O)(c1cccc2ccccc12)N1Cc2ccccc2-n2nncc2C1 | 19 | 21 | / | 3 | 3 | -8 | / | / | /
O=c1[nH]c(=S)n(Cc2ccc(F)cc2)c(O)c1C=NCc1cccnc1 | -4 | 25 | 72* | 1 | 7 | -14 | 22 | -5 | -14
Cc1ccc(OC(=O)N(C)C[C@H]2OCc3cnnn3CCCC(=O)N([C@@H](C)CO)C[C@@H]2C)cc1 | -5 | / | / | 5 | / | / | / | / | /
O=C(NCCN1CCC2(CC1)C(=O)NCN2c1ccccc1)c1ccc(Cl)cc1 | -14 | / | / | 7 | / | / | / | / | /
SMILES | SRC2 inh | LRH-1 inv ag | Gli-Sufu antag | COUP-TFII inh | NCOA3 inh | NCOA1 inh | Gli-Sufu confirm | Gli cytotox | Wnt3a counter
C=C1C(=O)O[C@H]2[C@H]1[C@H](OC(=O)CC(=O)O[C@@H]1C[C@@H](C)[C@@H]3C=CC(=O)[C@@]3(C)[C@H]3OC(=O)C(=C)[C@H]13)C[C@@H](C)[C@H]1C=CC(=O)[C@]12C | -16 | -23 | 52 | 21 | -27 | -10 | 45 | 35* | -4
Cc1ccccc1CCC[C@H](CC1CCCCC1)CN(C)C(=O)Oc1ccccc1 | 3 | / | / | -16 | / | / | / | / | /
Nc1ccc(C2(c3ccc(N)cc3)CN3CCC2CC3)cc1 | -11 | -13 | 71* | -5 | 6 | 5 | 17 | -2 | 0
COc1ccc2nc(-c3ccc(CN4CCC(n5nnc6ccccc65)CC4)cc3)c(-c3ccccc3)nc2c1 | 2 | / | / | 19 | / | / | / | / | /
CC12CC[C@H]3[C@@H](CCC4(O)C[C@H](O)CCC34/C=N/NC(=O)Cc3ccccc3)C1(O)CCC2C1=CC(=O)OC1 (some centres not stated) | 5 | 7 | 2 | -7 | 10 | 5 | / | / | /
C[N+]1=C(/C=C/Nc2ccccc2)C(C)(C)c2ccccc21 | 10 | 6 | 63* | 12 | 9 | 6 | 66* | 26* | 12
COc1cccc(-c2ccc3c(c2)C2c4cnnn4-c4ccccc4C(=O)N2CC3)c1 (configuration not stated) | 3 | / | / | 9 | / | / | / | / | /
COc1ccc(OC(=O)N(C)C[C@H]2OCc3cnnn3CCCC(=O)N([C@@H](C)CO)C[C@@H]2C)cc1 | 14 | / | / | -5 | / | / | / | / | /
Cc1cc([N+](=O)[O-])c2ccccc2[n+]1[O-] | / | 58 | 17 | / | 52 | 63* | / | / | /
CSc1ncc(Cl)c(C(=O)O)n1 | -18 | 15 | 54 | 1 | -4 | -26 | 34 | -4 | 11
CC(NC(=O)OCc1ccccc1)P(=O)(Oc1ccccc1)Oc1ccccc1 (configuration not stated) | 7 | / | / | -16 | / | / | / | / | /
NC(=O)c1cc([N+](=O)[O-])cc([N+](=O)[O-])c1 | -7 | 14 | 16 | -1 | -3 | 2 | / | / | /
CCCCCN1C(=O)c2ccccc2[C@@]2(C(=O)OCC)Cc3cc(OC)ccc3[C@@H]12 | -8 | 16 | / | 13 | / | / | / | / | /
CCCCCCCn1c(=O)c(C(=O)Nc2cnccn2)c(O)c2ccccc21 | -10 | 12 | 31 | -7 | 55 | -15 | / | / | /
